An excerpt weighted towards active compounds, which were near 5.7% of everything screened.
ssDAF12 agonist: activates DAF-12 receptor from parasite S. stercoralis. activation, % at 6.8 µM. HEK293 ssDAF-12/GRIP1 lit1-tk-luc reporter, luminescence; % of 3 µM dafachronic acid response. 370,000 tested, 1% active. AID 652126;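 active = activation above the mean over all tested compounds plus 3 SD, cut at about 0.9% in these data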;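 note: 0% = DMSO-only wells and 100% = 3 µM delta7-dafachronic acid wells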
hcDAF12 agonist: activators of H. contortus DAF-12 nuclear receptor. HEK293 hcDAF-12 lit1-tk-luc reporter, luminescence; 0% DMSO, 100% Δ7-dafachronic acid. 370,000 tested, 1.4% active. activation, % at 6.8 µM;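 active = activation above the mean of all tested compounds plus 3 SD, cut at about 5.5% in these data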;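 note: 100% = response to 3 µM Δ7-dafachronic acid high control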
DAX1 inh-1: NR0B1 (DAX1) inhibition; 340,000 tested, 0.99% active; AID 504766; inhibition, % at 6.75 µM; HEK293 Gal4-DAX1 luciferase reporter, luminescence;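 active = inhibition above the mean over all tested compounds plus 3 SD, cut at about 4.2% in these data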;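 note: 0% = DAX1-transfected cells with DMSO and 100% = empty-vector control cells with DMSO; inhibition shows as a rise in luminescence from relieved DAX1 repression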
Target sequence (P51843 207-470 limits assumed): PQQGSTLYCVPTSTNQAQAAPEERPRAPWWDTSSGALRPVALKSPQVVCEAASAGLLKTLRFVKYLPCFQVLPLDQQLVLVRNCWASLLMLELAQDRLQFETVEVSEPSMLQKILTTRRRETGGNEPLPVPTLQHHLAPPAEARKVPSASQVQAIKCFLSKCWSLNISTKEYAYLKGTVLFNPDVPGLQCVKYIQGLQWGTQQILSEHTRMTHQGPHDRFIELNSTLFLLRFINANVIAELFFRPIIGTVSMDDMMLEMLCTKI
DAX1 inh-2: inhibitors of DAX1 repression of SF-1 activated StAR promoter; HEK293T StAR-luciferase reporter, SF-1/DAX-1 repression relief; inhibition, % at 6.8 µM; 370,000 tested, 1.1% active; AID 652010;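 active = inhibition above the mean over all tested compounds plus 3 SD, cut at about 3.6% in these data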;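 note: 0% = DAX-1 cells with DMSO and 100% = cells lacking DAX-1 with DMSO; higher inhibition means more luminescence from relief of DAX-1 repression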
hgDAF-12 ag: agonists of H. glycines DAF-12 nuclear receptor; HEK293 GAL4-hgDAF12 UAS-luciferase reporter, agonist luminescence; normalized to butyrate control; 370,000 tested, 1.8% active; activation, % at 6.8 µM; AID 687014;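 active = activation above a cutoff set at the mean of all screened compounds plus 3 SD, cut at about 10% in these data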;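 note: 0% = DMSO wells and 100% = sodium butyrate wells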
AHR act: activates the human aryl hydrocarbon receptor. P35869. AHR-responsive luciferase reporter cells, luminescence. activation, % at 5 µM. 320,000 tested, 2.5% active. AID 2796; in the data active = activation above about 47%;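 note: 0% = vehicle wells and 100% = reference agonist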
* = called active by the depositor; nt = no result shown.

SMILES | ssDAF12 agonist | hcDAF12 agonist | DAX1 inh-1 | DAX1 inh-2 | hgDAF-12 ag | AHR act
COc1ccc([C@H]2CC(=O)C=C(c3cccc(OC)c3OC)C2)cc1OC | -1.9 | -3.1 | -3.0 | -1.2 | -5.6 | 5.3
O=C(CCC(=O)c1cccs1)Nc1nnc(C2CC2)s1 | -1.4 | 2.4 | -1.0 | 1.1 | -1.9 | 14.7
COc1ccc(C(=O)Nc2nc3ccccc3[nH]2)cc1 | -0.9 | 0.5 | -4.2 | 0.1 | -5.8 | 50.1*
Clc1ccc2nc(-c3ccccc3)c(CN3CCOCC3)n2c1 | -1.5 | -0.7 | -0.2 | -0.5 | 2.3 | 4.1
Cc1ccc(Nc2nc(COC(=O)C3CC3)cs2)cc1 | -0.9 | 1.8 | -0.2 | 1.9 | 10.9* | 3.6
O=C(N/N=C/c1ccco1)c1[nH]ncc1Br | 0.3 | 0.6 | 7.1* | 2.7 | 7.2 | nt
COC(=O)c1nnn(-c2nonc2N)c1CN1CCCC1 | -0.7 | -0.8 | 4.4* | -0.2 | 2.1 | 0.9
c1cncc(-c2nc3c(ccc4ccccc43)[nH]2)c1 | -0.9 | 2.0 | -0.7 | 1.2 | 4.0 | 127.1*
CC(=O)c1cccc(NC(=S)NC(=O)c2ccccc2Cl)c1 | -0.8 | 0.8 | -0.2 | 0.0 | 4.3 | 16.8
Cn1c(CC2C(=O)Nc3ccc(Br)cc32)nc2ccccc2c1=O (configuration not stated) | -0.8 | 2.7 | -1.2 | -1.3 | 0.3 | 50.2*
O=C(O)c1ccc(Cl)c(S(=O)(=O)NCc2ccco2)c1 | -0.7 | -0.8 | 0.0 | -0.1 | -0.4 | 0.7
COCCCNC(=O)c1oc2ccc(S(=O)(=O)N3CCOCC3)cc2c1C | -1.4 | -0.7 | 4.9* | 0.3 | 1.9 | 1.3
Cc1noc(C)c1S(=O)(=O)Nc1ccc(C(C)C)cc1 | -1.7 | -0.8 | 0.7 | -0.1 | 0.9 | 3.1
Cc1cccc(OCC(=O)Nc2cc(C)ccc2O)c1 | 1.1* | 1.7 | -0.4 | -0.6 | 1.5 | 4.9
C[C@H](CO)N1C[C@H](C)[C@H](CN(C)C(=O)Nc2cccc(F)c2)OCc2cnnn2CCCC1=O | -0.5 | -0.3 | nt | -0.3 | -3.7 | nt
c1ccc(-c2noc(CN3CCN(c4ccccc4)CC3)n2)cc1 | -1.4 | -0.1 | 2.6 | -0.5 | 1.4 | 2.5
Cc1ccc(NC(=O)c2ncn(CCCNCC3CCCCC3)n2)cc1C | -0.3 | -1.2 | 0.3 | 3.9* | 6.9 | nt
Cc1ccc(-c2cn3cccnc3n2)cc1NC(=O)c1c(-c2ccccc2Cl)noc1C | -1.9 | -2.3 | 0.1 | -1.6 | 0.2 | 47.6*
COc1ccc(Cl)cc1NC(=O)c1cc(-c2ccccc2)on1 | -0.9 | 5.1 | 2.7 | -0.5 | 1.1 | 16.9
Cc1cc(C)c2c(N)c3ccccc3nc2n1 | 4.0* | 18.3* | -0.9 | 1.9 | 11.1* | 23.0
CCn1cc(/C=C/C(=O)c2ccc(O)cc2)c(C)n1 | 0.0 | 4.7 | 12.7* | 3.2 | 14.8* | 0.5
CC1(c2ccccc2Br)NC(=O)N(CC(=O)N2CCc3ccccc3C2)C1=O (configuration not stated) | -1.6 | 1.8 | -0.6 | 0.9 | -4.5 | -0.1
COCCC(=O)N1CCc2ccc(NC(=O)c3ccc(C(F)(F)F)cc3)cc2C1 | -1.1 | -2.7 | -3.6 | -1.8 | -5.4 | 72.4*
CCCC(=O)N(c1ccc(OCC)cc1)C1C=CS(=O)(=O)C1 (configuration not stated) | -0.4 | -2.0 | 0.0 | -0.2 | -1.2 | -0.7
CCc1nc(NCCO)c(C#N)c2c1CSC(C)(C)C2 | -1.2 | -1.6 | -1.1 | -0.3 | 0.7 | -0.1
SMILES | ssDAF12 agonist | hcDAF12 agonist | DAX1 inh-1 | DAX1 inh-2 | hgDAF-12 ag | AHR act
Cc1c(/C=N/NC(=O)C(NC(=O)c2ccc3c(c2)OCO3)C(C)C)c2ccccc2n1C (configuration not stated) | -1.3 | -1.2 | -1.5 | -0.7 | 0.6 | 51.5*
COCCCn1c(SCC(=O)Nc2ccc(C(C)=O)cc2)nc2ccccc2c1=O | -1.2 | 0.3 | 3.4 | -0.8 | 10.8* | -0.4
O=C(Cc1ccccc1[N+](=O)[O-])N1CCOCC1 | -0.9 | 0.0 | 0.5 | -0.1 | 0.7 | 2.1
CC(C)(C)c1ccccc1NC(=O)c1cc(-c2ccncc2)nc2ccccc12 | 0.1 | 1.0 | 0.7 | -0.8 | 4.8 | 52.5*
C/C(=N\NC(=S)NC(C)C)c1ccc(Cl)c([N+](=O)[O-])c1 | -1.3 | -1.5 | 4.6* | -0.3 | -1.9 | 5.4
CN(CCCC1CCCC1)C(=O)CCc1nnc(-c2ccccc2)o1 | 0.1 | 2.9 | 5.4* | 1.4 | 11.9* | 11.5
CN(C)CCNc1oc(-c2ccccc2F)nc1C#N | -1.7 | -0.3 | 5.9* | -0.6 | 0.0 | 0.8
O=C(NCCC(=O)N1CCc2ccccc21)c1ccco1 | -0.8 | 5.8* | 1.3 | 0.6 | 5.8 | 4.5
O=C1c2ccccc2NC(c2ccc(-c3ccccc3F)o2)N1O (configuration not stated) | -0.6 | 0.3 | 2.4 | 0.7 | 7.1 | 53.7*
c1ccc2c(c1)Cc1cc(CN3CCOCC3)ccc1-2 | 0.0 | 2.6 | 1.9 | 2.7 | 13.2* | 5.5
CC(C)(C)Cc1nc(-c2ccccn2)no1 | 0.3 | 0.9 | 0.3 | 1.2 | 1.8 | 1.2
N#CCCN(C(=O)CSc1n[nH]c(=O)[nH]c1=O)c1ccccc1 | -0.8 | -0.8 | -1.1 | -1.6 | 0.6 | -0.1
Nc1ccc(Cl)c(-c2nc3ncccc3o2)c1 | -0.9 | -1.7 | 0.2 | -0.4 | 3.3 | 0.2
Cc1cc(N2CCCN(C)CC2)nc2cc(Cl)ccc12 | 1.1* | -0.5 | 0.8 | -0.2 | 1.0 | 7.4
CCOC(=O)Cc1c(C)nc2c(-c3ccc(Cl)cc3)c(C)[nH]n2c1=O | -1.5 | 0.9 | 1.4 | -0.1 | 0.5 | 5.0
C[C@H]1[C@@H](NC(=O)c2ccc(C(F)(F)F)cc2)CC[C@@]23CCCN2C(=O)CCC[C@@H]13 | -0.9 | -1.5 | nt | nt | -0.8 | nt
O=C(c1ccc(F)cc1)N1CCN2C(=O)c3ccccc3C12c1ccccc1 (configuration not stated) | -1.0 | -0.8 | 1.4 | 0.2 | -2.6 | -1.0
COc1ccc(C(=O)c2[nH]c(N)c(C(=O)NCCc3c[nH]c4ccccc34)c2-c2ccccc2C(F)(F)F)cc1 | -0.5 | -2.4 | nt | -1.1 | 1.8 | nt
COc1ccccc1CC(NC(C)=O)C(=O)NC1CCN(S(=O)(=O)c2ccccc2)CC1 (configuration not stated) | -1.0 | 0.5 | -0.5 | -0.1 | -1.5 | nt
CSCCCNC(=O)Cn1nc(Cc2ccncc2)c2ccccc2c1=O | -0.7 | 0.1 | nt | 0.1 | -0.5 | nt
CC1CN(C(C)C)C(=S)NC1=O (configuration not stated) | -1.1 | -0.5 | -0.8 | 3.6* | -0.7 | nt
COc1ccc(C2C(C(C)=O)=C(O)C(=O)N2c2ccc(F)cc2)cc1 (configuration not stated) | 0.1 | -1.4 | -0.1 | -0.4 | 3.0 | -0.1
COc1cc(C(=O)NC(=S)Nc2nccs2)cc(OC)c1OC | -1.4 | -1.7 | 1.0 | -0.6 | 1.9 | 78.8*
CC(C)Nc1nc(-c2ccccn2)nc(-c2ccccc2)c1C#N | -1.3 | -1.8 | 4.8* | -0.3 | 0.4 | -0.1
Cc1ccccc1CN1CCCCC(NC(=O)c2cccc([N+](=O)[O-])c2)C1=O (configuration not stated) | -1.2 | -0.2 | nt | -1.5 | -4.4 | nt
O=C(NNS(=O)(=O)c1ccccc1[N+](=O)[O-])c1cccc(Cl)c1 | 1.1* | -1.3 | -0.6 | -0.1 | -2.2 | 4.5

From PubChem
